# Laboratory results published in PubChem BioAssay (NCI).
# The panel holds about 79,000 compounds, 15% with a hit somewhere; the sample as a whole holds those more often. Unmarked numbers belong to inactive results. The source made the active and inactive calls. No stated cut-off is given here; in the data, active means growth inhibition above about 70%; inactive means the rest.
# Tests used:
# [1] = NCI Yeast Anticancer Drug Screen. Data for the rad52 strain (AID 147);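 further: 0% = growth of vehicle-treated control cultures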; details: S. cerevisiae rad52 mutant growth inhibition, stronger effect = higher value
# Outline: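 Inhibition of yeast growth, referenced to vehicle controls, was the measured output for a strain with defective DNA damage repair.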
# [2] = NCI Yeast Anticancer Drug Screen. Data for the wt1 strain (AID 149);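 further: 0% = growth of vehicle-treated wt1 cultures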; details: S. cerevisiae wt1 strain (SPY 50644) growth inhibition, stronger effect = higher value
# Outline: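 Using yeast strain wt1, compound-induced growth inhibition was determined against vehicle-treated cultures.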
# [3] = NCI Yeast Anticancer Drug Screen. Data for the rad50EPP+ strain (AID 151);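 further: 0% = growth of vehicle-treated control cultures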; details: S. cerevisiae rad50 mutant strain, stronger effect = higher value
# Outline: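 Genetically defined yeast (rad50EPP+, DNA damage repair alteration) is grown with compound, and inhibition of growth is expressed relative to vehicle-treated controls.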
# [4] = NCI Yeast Anticancer Drug Screen. Data for the mgt1 strain (AID 153); details: S. cerevisiae mgt1 mutant growth inhibition, stronger effect = higher value
# Outline: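 In the mgt1 strain, test compounds were added and growth inhibition was determined relative to vehicle-treated controls.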
# [5] = NCI Yeast Anticancer Drug Screen. Data for the rad50 strain (AID 155);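 further: 0% = growth of vehicle-only cultures of the same strain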; details: S. cerevisiae rad50 strain growth inhibition, stronger effect = higher value
# Outline: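 Relative growth inhibition (compound vs vehicle) was measured in yeast with a defined repair-gene alteration.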
# [6] = NCI Yeast Anticancer Drug Screen. Data for the mec2-1 strain (AID 157); details: S. cerevisiae mec2-1 strain, stronger effect = higher value
# Outline: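 Each compound was tested on mec2-1 yeast, a strain altered in DNA damage repair or cell cycle control. Growth inhibition is reported relative to vehicle.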
# [7] = NCI Yeast Anticancer Drug Screen. Data for the rad14 strain (AID 159);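 further: 0% = growth of vehicle-treated control cultures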; details: S. cerevisiae rad14 strain growth inhibition, stronger effect = higher value
# Outline: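 Screen for anticancer potential: a yeast strain altered in DNA damage repair is grown with compound, and reduced growth is quantified against vehicle controls.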
# [8] = NCI Yeast Anticancer Drug Screen. Data for the sgs1 mgt1 strain (AID 161);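 further: 0% = growth of cultures given vehicle only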; details: S. cerevisiae sgs1 mgt1 strain, stronger effect = higher value
# Outline: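 Read-out: growth inhibition vs vehicle controls. Cells: mutant yeast strain deficient in DNA damage repair.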
# [9] = NCI Yeast Anticancer Drug Screen. Data for the CLN2oe strain (AID 163);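 further: 0% = growth of vehicle-only control cultures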; details: S. cerevisiae CLN2oe strain, stronger effect = higher value
# Outline: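 First, the altered yeast strain was treated with each compound; second, its growth was measured; finally, inhibition was derived by comparison with vehicle controls.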
# [10] = NCI Yeast Anticancer Drug Screen. Data for the cln2 rad14 strain (AID 165);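 further: 0% = growth equal to vehicle treated cultures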; details: S. cerevisiae cln2 rad14 strain, stronger effect = higher value
# Outline: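 Test compounds were added to cln2 rad14 yeast cultures; inhibition of growth was then determined by comparison with vehicle treatment.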
# [11] = NCI Yeast Anticancer Drug Screen. Data for the bub3 strain (AID 167); details: S. cerevisiae bub3 mutant strain, stronger effect = higher value
# Outline: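 Screening used yeast with an engineered genetic alteration affecting cell cycle control. Compound-exposed cultures were compared with vehicle cultures, and reduced growth was taken as inhibition.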
# [12] = NCI Yeast Anticancer Drug Screen. Data for the wt2 strain (AID 169);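 further: 0% = growth of vehicle-treated yeast cultures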; details: S. cerevisiae wt2 strain growth inhibition, stronger effect = higher value
# Outline: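 The panel's yeast strains carry defined changes in DNA repair or cell cycle genes. Each strain is grown with compound, and growth loss is scored relative to vehicle.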
# [13] = NCI Yeast Anticancer Drug Screen. Data for the mlh1 strain (AID 171);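 further: 0% = growth of vehicle-treated control cultures of the same strain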; details: S. cerevisiae mlh1 strain growth inhibition, stronger effect = higher value
# Outline: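 Inhibition values reflect reduced yeast growth in the presence of compound, referenced to vehicle controls, using a strain chosen for its alteration in DNA repair or cell cycle control.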
# [14] = NCI Yeast Anticancer Drug Screen. Data for the mlh1 rad18 strain (AID 175); details: S. cerevisiae mlh1 rad18 strain growth inhibition, stronger effect = higher value
# Outline: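 Inhibition values reflect reduced growth of mutant yeast versus vehicle-treated controls following compound exposure; the mutations affect DNA damage repair.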
# [15] = NCI Yeast Anticancer Drug Screen. Data for the rad18 strain (AID 177); details: S. cerevisiae rad18 mutant growth inhibition, stronger effect = higher value
# Outline: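 Steps: expose repair-mutant yeast to compound; measure growth; express as inhibition relative to vehicle control.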
# [16] = NCI Yeast Anticancer Drug Screen. Data for the sgs1 strain (AID 173);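 further: 0% = growth of vehicle-only control cultures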; details: S. cerevisiae sgs1 mutant, stronger effect = higher value
# Outline: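 Vehicle-treated cultures served as reference for growth inhibition of a yeast strain altered in DNA damage repair or cell cycle control after compound exposure.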
# [17] = at 5.0 µM (retest, dose inferred, filed as 0.5)
# [18] = at 50.0 µM (retest, dose inferred, filed as 5.0)
smiles,measurement,setting,value
CC1=C[C@H]2O[C@@H]3C[C@H]4OC(=O)/C=C\C=C\C(C(C)O)OCC(O)C(C)CC(=O)OC[C@@]2(C[C@@H]1O)[C@]4(C)[C@@]31CO1 (stereo partly specified),growth inhibition,[1]; at 1.2 µM,-21%
same,growth inhibition,[1]; at 3.7 µM,2%
same,growth inhibition,[1]; at 11.0 µM,91% (active)
same,growth inhibition,[1]; at 33.0 µM,97% (active)
same,growth inhibition,[1]; at 100.0 µM,97% (active)
same,growth inhibition,[2]; at 1.2 µM,-13%
same,growth inhibition,[2]; at 3.7 µM,24%
same,growth inhibition,[2]; at 11.0 µM,93% (active)
same,growth inhibition,[2]; at 33.0 µM,98% (active)
same,growth inhibition,[2]; at 100.0 µM,98% (active)
same,growth inhibition,[3]; at 1.2 µM,-29%
same,growth inhibition,[3]; at 3.7 µM,-43%
same,growth inhibition,[3]; at 11.0 µM,-31%
same,growth inhibition,[3]; at 33.0 µM,-46%
same,growth inhibition,[3]; at 100.0 µM,-55%
same,growth inhibition,[4]; at 1.2 µM,-54%
same,growth inhibition,[4]; at 3.7 µM,-7%
same,growth inhibition,[4]; at 11.0 µM,92% (active)
same,growth inhibition,[4]; at 33.0 µM,97% (active)
same,growth inhibition,[4]; at 100.0 µM,97% (active)
same,growth inhibition,[5]; at 1.2 µM,-23%
same,growth inhibition,[5]; at 3.7 µM,17%
same,growth inhibition,[5]; [17],41%
same,growth inhibition,[5]; at 11.0 µM,92% (active)
same,growth inhibition,[5]; at 33.0 µM,97% (active)
same,growth inhibition,[5]; [18],98% (active)
same,growth inhibition,[5]; at 50.0 µM,91.1% (active)
same,growth inhibition,[5]; at 100.0 µM,97% (active)
same,growth inhibition,[6]; at 1.2 µM,-60%
same,growth inhibition,[6]; at 3.7 µM,-3%
same,growth inhibition,[6]; [17],40%
same,growth inhibition,[6]; at 11.0 µM,88% (active)
same,growth inhibition,[6]; at 33.0 µM,97% (active)
same,growth inhibition,[6]; [18],98% (active)
same,growth inhibition,[6]; at 50.0 µM,92.2% (active)
same,growth inhibition,[6]; at 100.0 µM,97% (active)
same,growth inhibition,[7]; at 1.2 µM,-14%
same,growth inhibition,[7]; at 3.7 µM,25%
same,growth inhibition,[7]; at 11.0 µM,93% (active)
same,growth inhibition,[7]; at 33.0 µM,97% (active)
same,growth inhibition,[7]; at 100.0 µM,97% (active)
same,growth inhibition,[8]; [17],7%
same,growth inhibition,[8]; [18],12%
same,growth inhibition,[8]; at 50.0 µM,92.2% (active)
same,growth inhibition,[9]; at 1.2 µM,13%
same,growth inhibition,[9]; at 3.7 µM,24%
same,growth inhibition,[9]; at 11.0 µM,91% (active)
same,growth inhibition,[9]; at 33.0 µM,97% (active)
same,growth inhibition,[9]; at 100.0 µM,18%
same,growth inhibition,[10]; [17],18%
same,growth inhibition,[10]; [18],-18%
same,growth inhibition,[10]; at 50.0 µM,91.4% (active)
same,growth inhibition,[11]; at 1.2 µM,-46%
same,growth inhibition,[11]; at 3.7 µM,4%
same,growth inhibition,[11]; [17],4%
same,growth inhibition,[11]; at 11.0 µM,89% (active)
same,growth inhibition,[11]; at 33.0 µM,97% (active)
same,growth inhibition,[11]; [18],-8%
same,growth inhibition,[11]; at 50.0 µM,90.8% (active)
same,growth inhibition,[11]; at 100.0 µM,97% (active)
same,growth inhibition,[12]; at 1.2 µM,-12%
same,growth inhibition,[12]; at 3.7 µM,8%
same,growth inhibition,[12]; at 11.0 µM,78% (active)
same,growth inhibition,[12]; at 33.0 µM,98% (active)
same,growth inhibition,[12]; at 100.0 µM,98% (active)
same,growth inhibition,[13]; at 1.2 µM,-73%
same,growth inhibition,[13]; at 3.7 µM,3%
same,growth inhibition,[13]; at 11.0 µM,89% (active)
same,growth inhibition,[13]; at 33.0 µM,97% (active)
same,growth inhibition,[13]; at 100.0 µM,97% (active)
same,growth inhibition,[14]; [17],68%
same,growth inhibition,[14]; [18],98% (active)
same,growth inhibition,[14]; at 50.0 µM,89.7% (active)
same,growth inhibition,[15]; at 1.2 µM,-64%
same,growth inhibition,[15]; at 3.7 µM,-15%
same,growth inhibition,[15]; at 11.0 µM,91% (active)
same,growth inhibition,[15]; at 33.0 µM,96% (active)
same,growth inhibition,[15]; at 100.0 µM,96% (active)
C[N+]1(CCCl)CC[N+](C)(CCCl)CC1 (stereo unspecified),growth inhibition,[1]; at 1.2 µM,0%
same,growth inhibition,[1]; at 3.7 µM,3%
same,growth inhibition,[1]; at 11.0 µM,5%
same,growth inhibition,[1]; at 33.0 µM,36%
same,growth inhibition,[1]; at 100.0 µM,95% (active)
same,growth inhibition,[2]; at 1.2 µM,0%
same,growth inhibition,[2]; at 3.7 µM,-1%
same,growth inhibition,[2]; at 11.0 µM,1%
same,growth inhibition,[2]; at 33.0 µM,14%
same,growth inhibition,[2]; at 100.0 µM,95% (active)
same,growth inhibition,[3]; at 1.2 µM,0%
same,growth inhibition,[3]; at 3.7 µM,0%
same,growth inhibition,[3]; at 11.0 µM,2%
same,growth inhibition,[3]; at 33.0 µM,7%
same,growth inhibition,[3]; at 100.0 µM,56%
same,growth inhibition,[4]; at 1.2 µM,-2%
same,growth inhibition,[4]; at 3.7 µM,1%
same,growth inhibition,[4]; at 11.0 µM,3%
same,growth inhibition,[4]; at 33.0 µM,29%
same,growth inhibition,[4]; at 100.0 µM,97% (active)
same,growth inhibition,[5]; at 1.2 µM,1%
same,growth inhibition,[5]; at 3.7 µM,2%
same,growth inhibition,[5]; [17],18%
same,growth inhibition,[5]; at 11.0 µM,4%
same,growth inhibition,[5]; at 33.0 µM,48%
same,growth inhibition,[5]; [18],95% (active)
same,growth inhibition,[5]; at 50.0 µM,97.2% (active)
same,growth inhibition,[5]; at 100.0 µM,96% (active)
same,growth inhibition,[6]; at 1.2 µM,-3%
same,growth inhibition,[6]; at 3.7 µM,-3%
same,growth inhibition,[6]; [17],21%
same,growth inhibition,[6]; at 11.0 µM,2%
same,growth inhibition,[6]; at 33.0 µM,81% (active)
same,growth inhibition,[6]; [18],99% (active)
same,growth inhibition,[6]; at 50.0 µM,96.7% (active)
same,growth inhibition,[6]; at 100.0 µM,98% (active)
same,growth inhibition,[7]; at 1.2 µM,1%
same,growth inhibition,[7]; at 3.7 µM,3%
same,growth inhibition,[7]; at 11.0 µM,7%
same,growth inhibition,[7]; at 33.0 µM,56%
same,growth inhibition,[7]; at 100.0 µM,96% (active)
same,growth inhibition,[8]; [17],29%
same,growth inhibition,[8]; [18],98% (active)
same,growth inhibition,[8]; at 50.0 µM,96.1% (active)
same,growth inhibition,[9]; at 1.2 µM,-3%
same,growth inhibition,[9]; at 3.7 µM,-2%
same,growth inhibition,[9]; at 11.0 µM,3%
same,growth inhibition,[9]; at 33.0 µM,32%
same,growth inhibition,[9]; at 100.0 µM,95% (active)
same,growth inhibition,[10]; [17],2%
same,growth inhibition,[10]; [18],96% (active)
same,growth inhibition,[10]; at 50.0 µM,94.3% (active)
same,growth inhibition,[11]; at 1.2 µM,1%
same,growth inhibition,[11]; at 3.7 µM,1%
same,growth inhibition,[11]; [17],78% (active)
same,growth inhibition,[11]; at 11.0 µM,-5%
same,growth inhibition,[11]; at 33.0 µM,29%
same,growth inhibition,[11]; [18],98% (active)
same,growth inhibition,[11]; at 50.0 µM,97% (active)
same,growth inhibition,[11]; at 100.0 µM,97% (active)
same,growth inhibition,[12]; at 1.2 µM,0%
same,growth inhibition,[12]; at 3.7 µM,0%
same,growth inhibition,[12]; at 11.0 µM,1%
same,growth inhibition,[12]; at 33.0 µM,14%
same,growth inhibition,[12]; at 100.0 µM,94% (active)
same,growth inhibition,[13]; at 1.2 µM,0%
same,growth inhibition,[13]; at 3.7 µM,-1%
same,growth inhibition,[13]; at 11.0 µM,0%
same,growth inhibition,[13]; at 33.0 µM,13%
same,growth inhibition,[13]; at 100.0 µM,94% (active)
same,growth inhibition,[16]; at 1.2 µM,0%
same,growth inhibition,[16]; at 3.7 µM,-1%
same,growth inhibition,[16]; at 11.0 µM,1%
same,growth inhibition,[16]; at 33.0 µM,34%
same,growth inhibition,[16]; at 100.0 µM,96% (active)
same,growth inhibition,[14]; [17],13%
same,growth inhibition,[14]; [18],97% (active)
same,growth inhibition,[14]; at 50.0 µM,97.6% (active)
same,growth inhibition,[15]; at 1.2 µM,-2%
same,growth inhibition,[15]; at 3.7 µM,-1%
same,growth inhibition,[15]; at 11.0 µM,5%
same,growth inhibition,[15]; at 33.0 µM,61%
same,growth inhibition,[15]; at 100.0 µM,97% (active)
